Screening data from PubChem.
Hits are enriched below; roughly 2% of the tested compounds scored in any of these assays.
CHT allo act – allosteric activators of human choline transporter CHT. Q9GZV3. CHT-expressing cells, membrane potential dye, choline EC20; hits give high values; LV-AA mutant CHT in HEK293 cells. B-score at 10 µM. 0.49% of 310,000 active. AID 488977;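 active means initial fluorescence not abnormally high and integrated response B-score, plate-corrected, over 3 SD above library mean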
Target sequence (Q9GZV3 whole entry, looked up): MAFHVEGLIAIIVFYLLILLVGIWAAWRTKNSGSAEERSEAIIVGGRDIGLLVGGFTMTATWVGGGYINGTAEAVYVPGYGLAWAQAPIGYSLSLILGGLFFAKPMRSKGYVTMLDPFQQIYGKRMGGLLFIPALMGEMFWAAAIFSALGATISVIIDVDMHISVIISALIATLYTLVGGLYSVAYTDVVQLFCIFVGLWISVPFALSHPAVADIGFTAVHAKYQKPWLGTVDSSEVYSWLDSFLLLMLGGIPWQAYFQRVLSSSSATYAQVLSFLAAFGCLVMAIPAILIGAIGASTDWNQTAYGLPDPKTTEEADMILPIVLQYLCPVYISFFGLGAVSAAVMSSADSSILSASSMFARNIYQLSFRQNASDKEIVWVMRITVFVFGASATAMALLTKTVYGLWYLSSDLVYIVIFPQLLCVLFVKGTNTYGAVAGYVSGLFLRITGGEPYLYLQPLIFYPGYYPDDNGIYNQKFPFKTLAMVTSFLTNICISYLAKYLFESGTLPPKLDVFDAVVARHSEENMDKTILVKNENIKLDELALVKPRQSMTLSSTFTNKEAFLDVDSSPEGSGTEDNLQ
Kir21 block – blocks the mouse Kir2.1 inward-rectifier potassium channel | P35561 | HEK293-Kir2.1, FluxOR thallium flux fluorescence; hits give low values | B-score at 10 µM | 0.85% of 310,000 active | AID 1672;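 active means fluorescence ratio B-score at or below minus 3 SD of library scores, with starting-brightness B-score within 2 SD, cut at about -4.2 in these data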;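 further: channel flux triggered by added potassium and thallium sulfate stimulus; B-score of peak minus minimum fluorescence over baseline after thallium stimulus; more negative B-score means stronger Kir2.1 block with less thallium influx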
TAG inh – inhibitors of triacylglycerol accumulation; 0.66% of 230,000 active; inhibition, % at 12.5 µM; H9c2 cells, Nile Red lipid (TAG) fluorescence; cells loaded with 200 µM oleic acid;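 active means pattern-corrected inhibition of lipid staining of at least 50% with the nuclear-stain viability signal not falling by more than 50%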
CHT inh – inhibits the human high affinity choline transporter. Q9GZV3. CHT-expressing cells, membrane potential dye, choline response; hits give low values. B-score at 10 µM. 0.86% of 310,000 active. AID 488975;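 active means B-score over 3 SD under the library average, and starting fluorescence ratio not unusually high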;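 further: choline stimulus applied at its EC90 after an EC20 pre-addition; B-score computed on integrated fluorescence ratio after choline addition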
Hits are given with their value; n = inactive; x = not tested or not shown.

SMILES	CHT allo act	Kir21 block	TAG inh	CHT inh
COc1ccc(CCNC(=O)Cn2cccc2C(=O)c2ccccc2C)cc1OC	n	-5	x	n
CCc1ccc(NC(=O)c2nc(S(=O)(=O)Cc3ccccc3)ncc2Cl)cc1	n	n	x	n
CN(C)S(=O)(=O)c1ccc(C(=O)NNC(=O)C23CC4CC(CC(C4)C2)C3)cc1	x	x	n	x
O=Nc1ccc(O)c2ncccc12	n	n	67.2	n
O=C(Oc1ccc(=O)n(-c2ccccc2)n1)c1ccc(Cl)cc1	n	-4.34	n	n
CC1(C)CC(=O)C=C(Nc2ccc(Cl)cc2)C1	n	n	x	n
c1ccc(Oc2ccc3ccccc3n2)cc1	n	n	n	n
O=C(CSc1ccccn1)Nc1cccc(S(=O)(=O)N2CCCC2)c1	x	x	n	x
NCCc1c(-c2ccccc2)n(-c2ccccc2)c2ccccc12	x	-15.1	n	x
COc1ccc(CNS(=O)(=O)NCc2ccccc2)cc1	n	n	n	n
O=C(COC(=O)Cc1c[nH]c2ccccc12)NC1CCCCC1	n	-7	n	n
COc1ccc(/C=C/C(=O)OCC(=O)Nc2ccc(Cl)cn2)cc1	n	n	n	n
COc1cc(C)ccc1OCCCOc1ccccc1Br	n	n	n	n
CCN(CC)CC(=O)Nc1ccc(/C(C)=N/NC2=NCCN2)cc1	n	n	n	n
O=C(/C(=N/N=C/c1ccc(O)c(O)c1)c1ccccc1)c1ccccc1	n	-4.78	n	n
C(=N\Nc1nc2ccccc2[nH]1)/c1cccc2nccnc12	n	n	52	n
OC(CNCc1ccccc1F)COc1cccc2ccccc12 (stereo unspecified)	n	-6.86	x	n
CC(C)CCCCCCCCCCCCC(=O)NCC(=O)NC1C(O)C(O)C(Nc2ncnc3nc[nH]c23)OC1C(O)CO (stereo unspecified)	x	x	85	x
CC1CCN(Cc2c(C(=O)N/N=C/c3ccc(C(C)C)cc3)nnn2-c2nonc2N)CC1	6.36	n	x	n
C/C(=N\NC(=O)c1nnn(-c2nonc2N)c1CN1CCCCCC1)c1ccc(Br)cc1	n	n	x	n
CCC1CCc2sc(C(=O)NCC(c3ccc(OC)cc3)N3CCOCC3)cc2C1 (stereo unspecified)	x	x	n	x
CCOC(=O)/C(=C\c1cccnc1)C(=O)c1cc(C(C)=O)c(Nc2ccccc2)s1	n	n	80	n
Cc1ccccc1OCC(O)Cn1c(NCc2ccccc2)nc2c1c(=O)[nH]c(=O)n2C (stereo unspecified)	n	n	n	n
CCN(Cc1ccccc1)Cc1nnnn1Cc1ccccc1	n	-6.9	n	n
Cc1cccc(NCc2nc(SCC(=O)Nc3ccccc3Br)n[nH]2)c1	n	-5	x	n
SMILES	CHT allo act	Kir21 block	TAG inh	CHT inh
COc1ccc(Cn2nnnc2C(c2ccccc2Cl)N2CCN(C3CCCC3)CC2)cc1 (stereo unspecified)	x	-5.1	n	x
Cc1c(C)n(Cc2ccccc2)c2ccc(C(=O)OCCN(C)C)cc12	n	-9.5	n	n
CCCNc1cc(C)c(C#N)c2nc3ccccc3n12	n	x	n	n
CC(NC(=O)C1CCCC1)c1ccc(Br)cc1 (stereo unspecified)	n	n	n	n
O=C1CN(C(=O)COc2cccc(F)c2)c2ccccc2N1	n	n	x	n
COc1cc(S(=O)(=O)N2CCOCC2)ccc1NC(=O)COC(=O)COc1ccccc1	n	n	n	n
Cc1cc(C)c(C(=O)COC(=O)CCn2c(C)csc2=O)cc1C	n	-4.5	n	n
CNC(=O)c1[nH]cnc1C(=O)Nc1cccc(OC)c1	n	-4.47	n	n
OC(CCCCN1CCCCC1)c1ccccc1 (stereo unspecified)	n	n	x	n
CC(C)c1ccccc1NC(=O)COC(=O)Cc1c[nH]c2ccccc12	n	-5.4	x	n
COc1ccc(Br)cc1C(=O)CCC(=O)OCC(=O)Nc1cc(C(N)=O)cc(C(N)=O)c1	x	x	n	x
CCCOc1ccc(OCCOCCN2CCc3ccccc3C2)cc1	n	-10	n	n
CCCN1/C(=C(\C#N)C2=NS(=O)(=O)c3ccccc32)N(C)c2ccccc21	x	x	n	x
CCCCN(C(=O)CCn1c(=O)oc2ccccc21)c1ccccc1	n	-8.2	x	n
CC(C)(C)c1ccc(C(O)CCCN2CCC(C(O)(c3ccccc3)c3ccccc3)CC2)cc1 (stereo unspecified)	n	x	62.5	n
O=C1/C(=C\c2cccc([N+](=O)[O-])c2O)SC(=S)N1Cc1ccccc1	n	n	x	-8.39
C=C1C(=O)C=C[C@]2(C)C[C@@H]3OC(=O)[C@](C)(O)[C@H]3C[C@@H]12	n	n	57	n
NC1=NC[C@H](c2ccccc2)N1CCCCC1CCCCC1	n	-6.74	n	n
O=C(CCN=C1NS(=O)(=O)c2ccccc21)OCc1ccccc1	n	n	n	n
O=C1/C(=C/c2ccc(O)c([N+](=O)[O-])c2)SC(=S)N1Cc1ccccc1	n	n	x	n
O=C(COC(=O)Cc1c(F)cccc1Cl)Nc1ccc2[nH]c(=O)[nH]c2c1	x	x	n	x
Cc1ccc2nc(N(CCCN(C)C)C(=O)c3ccc(S(=O)(=O)N4CCCCCC4)cc3)sc2c1	n	n	n	-5.47
Cc1occc1C(=O)N1CCN(S(=O)(=O)c2ccccc2)CC1	n	n	n	n
COc1ccc(CCNC(=O)CSc2ccsc2[N+](=O)[O-])cc1OC	n	-4.49	x	n
COc1ccc(N2CCN(C(CNS(=O)(=O)c3cc(F)ccc3F)c3cccnc3)CC2)cc1 (stereo unspecified)	n	n	n	n
SMILES	CHT allo act	Kir21 block	TAG inh	CHT inh
Clc1ccc(C2=Nn3c(nnc3-c3n[nH]c4c3CCC4)SC2)cc1	n	n	54.7	n
Cc1ccc(S(=O)(=O)N2CCN(C(=O)CN3C(=O)NC(C)(c4ccc5ccccc5c4)C3=O)CC2)cc1 (stereo unspecified)	x	x	n	x
Cc1[nH]c2ccccc2c1/C=N/NC(=O)c1cccc([N+](=O)[O-])c1	n	n	x	n
CCOc1ccc(OCCOCCN2CCc3ccccc3C2)cc1	n	-4.2	x	n
CN(C)c1nc(N)c(C#N)c(C#N)c1C#N	x	x	n	x
CCOCCCn1c(C)nc2c[n+](CC(=O)c3ccc4ccccc4c3)cc(Br)c21	n	n	n	n
O=C(COc1ccc(Br)cc1)N1CCc2ccccc21	n	n	n	n
CC1CCCN(C(=S)NCCc2ccccc2)C1 (stereo unspecified)	n	n	n	n
Cc1ccc(CNC(=O)c2ccc(N3CCc4ccccc43)c([N+](=O)[O-])c2)cc1	n	-6.53	x	n
CC1(C)CC[C@]2(CO)CC[C@]3(C)C(=CCC4[C@@]5(C)CC[C@H](O)[C@@](C)(CO)C5CC[C@]43C)[C@@H]2C1 (stereo partly specified)	x	x	n	x
CN(CCCCCCN(C)Cc1ccccc1O)Cc1ccccc1O	n	-5.15	n	n
COc1ccc(Cn2c(SCc3ccccc3C)nc3cc(OC)c(OC)cc3c2=N)cc1	n	n	59.4	n
CCCOc1ccc(C(=O)NNC(=S)NC(C)=O)cc1	n	n	n	n
CC1=C(C(=O)Nc2ccccc2)C(c2ccncc2)C(C#N)=C(SCC(=O)Nc2ccccc2)N1 (stereo unspecified)	n	n	n	n
CC(C)NCC(O)Cn1c2c(c3ccccc31)CCc1c-2cnn1-c1ccccc1 (stereo unspecified)	n	-6.1	x	-6.5
